# Sampled rows, rich in hits. Any-hit rate of the full collection: about 21%.
# CHX counter – counter-screen hit for Shiga toxin inhibitors, cycloheximide; cell reporter, cycloheximide protein synthesis inhibition counterscreen; max response, %; 12% of 300,000 active; AID 2314; in the data active means max response mostly above about 13%, no sharp cut-off; inactive means mostly below about 14%; further: read at 38.3 µM for the half of the compounds with a filed dose; 0% is about no effect
# NS1 function inh – influenza NS1 inhibition | Potency, µM (highest dose often 46.1 µM), for inactives: at the top dose activity, positive = more growth | 0.4% of 270,000 active | AID 2326; calls by dose curve; further: potency means the concentration at half of the fitted maximal effect; actives are rising curves; nearly all actives have a fitted effect of over 50% in size
#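 A cell-based growth assay was used: compounds that relieve NS1-induced slow growth of budding yeast raise OD600. Assay medium was yeast nitrogen base with ammonium sulphate and -URA supplement, pH 6.0, with 2% galactose.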
# Pf growth 96h – inhibits malaria parasite growth, 96 h; P. falciparum luciferase reporter growth, 96 h; Potency, µM (top dose mostly 28.7 µM), inactives show at the top dose activity change, negative = inhibition, usual class: inhibitors; 6.9% of 320,000 active; further: potency means the concentration at half of the fitted maximal effect; on the % scale 0 is the no-effect control and ±100 the full control effect
#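 Luminescence readout: decreased luciferase signal marks inhibited growth of reporter-expressing P. falciparum in infected red cells (2% hematocrit, 0.05% parasitemia final), exposed to compound two generations (96 h, 37 C, 5% CO2).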
# Giardia FBPA inh – Giardia lamblia aldolase inhibition; purified Giardia FBPA; Potency, µM (top dose mostly 59.6 µM), for inactives: top-dose activity, negative = inhibition, most hits filed as inhibitors; 0.71% of 290,000 active; AID 2451; further: potency means the concentration at half of the fitted maximal effect; on the % scale 0 is the no-effect control and ±100 the full control effect; nearly all actives have a fitted effect of over 55% in size
# Target sequence (A8B2U2 whole entry, looked up): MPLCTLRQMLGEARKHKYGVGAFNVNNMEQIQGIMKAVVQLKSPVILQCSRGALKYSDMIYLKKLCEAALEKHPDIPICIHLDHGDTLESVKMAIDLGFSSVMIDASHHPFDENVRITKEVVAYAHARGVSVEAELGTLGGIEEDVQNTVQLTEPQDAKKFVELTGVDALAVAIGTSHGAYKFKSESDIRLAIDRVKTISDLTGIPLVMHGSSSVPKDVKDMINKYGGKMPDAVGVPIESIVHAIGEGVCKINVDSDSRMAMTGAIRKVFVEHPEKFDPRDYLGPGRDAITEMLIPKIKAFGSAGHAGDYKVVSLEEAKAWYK
#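 40 nM FBPA preincubated 10 min at RT with compound (up to 57.5 uM final), then substrate plus GAPDH/TPI/NAD/arsenate coupling and diaphorase/resazurin added. Fluorescence read after 20 min at RT, 525/598 nm.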
# Pf growth 48h – inhibits P. falciparum growth in the first generation, 48 h; P. falciparum luciferase growth in erythrocytes, 48 h; Potency, µM (top dose mostly 28.7 µM), inactives show at the top dose activity change, negative = inhibition, actives largely listed as inhibitors; 5.9% of 310,000 active; further: potency means the concentration at half of the fitted maximal effect; on the % scale 0 is the no-effect control and ±100 the full control effect
#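 Erythrocytes infected with P. falciparum carrying an integrated firefly luciferase reporter (2% hematocrit, 0.1% parasitemia final) were exposed to compounds in RPMI 1640 with 0.5% Albumax at 37 C, 5% CO2. Growth inhibition was scored as reduced luminescence.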
# Shiga toxin inh – Shiga toxin inhibition; Vero cells, Shiga toxin protein synthesis inhibition reporter; 9.2% of 290,000 active; AID 2315; inhibition, % at 38.7 µM; in the data active means inhibition mostly above about 28%, no sharp cut-off; inactive means mostly below about 43%; further: 0% is about no effect
# The depositor's hits bear a star; i = inactive; ? = inconclusive; · = no result given; [ ] = dose if it differs, or a comment. Unless noted, the call rests on the fitted dose curve; in most records, active means well fitted curve in the direction sought with a large enough effect; inconclusive means small, poorly fitted or top-dose-only effect, or another doubt; inactive means no such curve, though single readings can be large; an effect the other way counts as inactive or inconclusive.
SMILES,CHX counter,NS1 function inh,Pf growth 96h,Giardia FBPA inh,Pf growth 48h,Shiga toxin inh
COc1cc2c(-c3ccc4[nH]ccc4c3)c(-c3ccc(C#N)cc3)oc(=O)c2cc1OC,·,·,4.65µM*,·,?,·
Cc1ccc(S(=O)(=O)N2CCCC2)s1,-1.4,6.0%,29.2%,6.5%,-20.1%,-11.2
CCCc1nnc(NC(=O)C2CCCO2)s1 (centres undefined),25.2*,2.0%,15.2%,2.8%,29.7%,52.5
CCc1cc(CN2CCOCC2)c(NC(=O)c2ccccc2)s1,26.5*,·,-4.7%,-11.6%,8.0%,78.9*
CCCN(CC(=O)Nc1ccccc1C)C(=O)Cc1n[nH]c(=O)c2ccccc12,·,·,-4.6%,·,-15.0%,·
CN(CCc1ccccc1)C(=O)CCc1nnc(Cc2ccc3c(c2)OCO3)o1,12.8*,6.0%,?,·,?,31.7
O=C(CSCc1ccccc1Cl)NN=C1CCCCCC1,-2.5,7.6%,5.6%,-2.9%,6.6%,8.7
COc1ccc(C)cc1NCC(=O)Nc1ccc(C(C)(C)C)cc1,-2.4,-1.9%,9.28µM*,-9.7%,?,-7.2
CCCc1cc(=O)oc2cc(C)cc(OCC(=O)N3CCC(C(N)=O)CC3)c12,1.0,1.7%,36.8%,-14.6%,16.4%,-2.9
CCN1C(=O)[C@H]2[C@H]3[C@H](O)[C@H](O)C/C(=N/OC[C@@H](C)[C@H](OCc4ccccc4)C(C)C)[C@@H]3CC[C@@H]2C1=O,·,·,·,-2.7%[12.9 µM],·,·
CCC(C)n1c(SCC(=O)NC2CCCC2)nc2ccccc2c1=O (centres undefined),·,·,?,·,11.7µM*,·
Cc1cc(OCc2cc(C(=O)NCC3(C)COC3)no2)cc(C)c1Cl,-3.9,0.9%,?,-7.4%,-27.1%,-10.1
Cc1cccc(C)c1NC(=O)CNC(=O)C(Cc1ccccc1)NC(=O)c1ccccc1 (centres undefined),-1.9,9.7%,?,·,?,-4.3
CCc1ccc(CNc2ccc(O)cc2)cc1,8.8,27.0%,56.4%,3.97µM*,11.7µM*,13.9
CCCCn1c(N)c(N(CCOC)C(=O)COC(=O)COc2ccc(CC)cc2)c(=O)[nH]c1=O,·,·,22.5%,·,?,·
Cc1ccc(C(=O)c2cc3ccccc3o2)cc1[N+](=O)[O-],16.7,-1.1%,?,-0.6%,-20.9%,31.3
c1ccc2c(c1)nnn2-c1ncnc2sccc12,33.7*,·,-22.3%,4.6%,258.4%,62.1*
CCOc1ccc2nc(N3CCCC(C(=O)NC4CCCC4)C3)sc2c1 (centres undefined),32.8*,-8.2%,?,-17.0%,39.0%,20.3*
COc1ccc(CCNC(=O)NC23CC4CC(CC(C4)C2)C3)cc1,30.2,-13.4%,·,3.0%,-2.9%,62.1
COc1ccc(Cl)cc1NC(=O)CNc1ccccc1CN(C)C1CCCCC1,2.7,·,?,0.1%,?,13.4
COc1ccc(C(=O)COC(=O)c2nn(C)cc2Cl)cc1,14.8*,-8.7%,215.4%,7.1%,5.2%,69.3*
COc1ccc(CN(C)C(=O)Cc2ccc(OC)c(S(=O)(=O)N3CCOCC3)c2)cc1OC,·,·,?,·,-17.0%,·
CC/C=C\C/C=C\C/C=C\C/C=C\C/C=C\C/C=C\CCC(=O)NCCO,·,·,·,-3.5%,·,·
COc1ccc(-c2[nH]ncc2CN2CCC(C(=O)c3ccc(F)cc3)CC2)cc1,-1.2,1.8%,?,-0.3%,?,4.5
CCCCn1c(=O)c(-[n+]2ccccc2)c([O-])c2ccccc21,0.7,-0.3%,-5.2%,?,·,-8.8
SMILES,CHX counter,NS1 function inh,Pf growth 96h,Giardia FBPA inh,Pf growth 48h,Shiga toxin inh
COc1ccc([N+](=O)[O-])cc1NC(=O)c1ccc(C)o1,-2.6,-6.0%,-11.4%,3.2%,9.6%,-14.1
Cc1ccc(C)c(Oc2coc3cc(OCC(=O)Nc4ccccc4C(C)C)ccc3c2=O)c1,-2.7,29.8%,7.38µM*,-2.5%,13.1µM*,-7.7
Cn1nnnc1SCC(=O)Nc1ncc(Cl)cc1Cl,·,·,11.1%,·,-6.8%,·
Nc1nnc(/C=C/c2cccc([N+](=O)[O-])c2)s1,41.6*,5.5%,-3.0%,13.4%,88.9%,29.2
Nc1cccc(-c2nc3ccc(N)cc3s2)c1,21.2*,-12.1%,38.3%,-10.2%,72.4%,37.4
CC(=O)C1=C(C)NC(SCC(=O)c2cc(Cl)ccc2Cl)=C(C#N)C1c1ccco1 (centres undefined),1.1,15.1%,9.28µM*,?,9.28µM*,-5.3
CC(=O)Oc1ccc(C(=O)NCCc2ccccc2)cc1,15.2*,·,4.6%,-1.7%,363.5%,35.6
COc1ccc(-c2nc3ccccn3c2Cl)cc1,40.6*,-66.5%,455.0%,-5.4%,238.0%,22.2
O=C(NNc1nc(-c2ccccc2)cs1)c1ccccc1,18.5,22.1%,2.33µM*,15.3%,?,40.0
COc1ccccc1N=c1sc2ccccc2n1C,12.8*,9.1%,·,-3.5%,5.3%,2.5
Cc1c(C(=O)NN2CCOCC2)nn(-c2ccc(Cl)cc2Cl)c1-c1ccc(I)cc1,-0.8,·,·,-4.6%,·,-11.3
COCCN(C(=O)COC(=O)Cc1c[nH]c2ccccc12)c1c(N)n(Cc2ccccc2)c(=O)[nH]c1=O,·,·,-17.7%,·,?,·
CC1Sc2ccc(S(=O)(=O)N3CCC(C(=O)NCc4ccc(Cl)cc4)CC3)cc2NC1=O (centres undefined),1.0,-2.4%,15.4%,·,10.4µM*,9.9
O=C(CN1Cc2ccccc2C1=O)Nc1ccc2c(c1)OCCO2,83.0*,1.7%,6.4%,9.2%,95.0%,85.4*
CCc1ncc(/C=C2\C(=O)Nc3ccccc32)[nH]1,26.3*,-0.6%,70.4%,0.6%,34.6%,28.7
O=C(CSc1n[nH]c(-c2ccccn2)n1)Nc1ccccc1F,1.6,-2.9%,10.4µM*,-29.8%,-10.8%,12.5
NC(=O)c1ccsc1NC(=O)c1ccc(S(=O)(=O)N2CCCCC2)cc1,46.0*,10.2%,?,1.0%,·,65.5*
CC(C)(C)NC(=O)c1cc(-c2ccccc2)n[nH]1,3.7,·,?,-8.1%,82.7%,11.0
Cc1ccc(OCc2nnc(N)s2)cc1,27.8*,1.9%,?,6.3%,55.3%,27.2*
O=C(CSc1nnc(CNC(=O)C23CC4CC(CC(C4)C2)C3)n1-c1ccc(F)cc1)Nc1ccccc1,-3.3,-23.6%,?,-2.5%,?,-17.0
COc1cccc(NC(=O)CC2SC(=Nc3ccccc3)NC2=O)c1 (centres undefined),-2.5,-2.7%,28.9%,16.1%,·,-17.3
